PubChem BioAssay (EPA / NIEHS)
Records with an inconclusive call do not appear. Where a structure was tested more than once in an assay, its records may differ in their call. Calls of active or inactive are those of the source. How the source made its calls: active means hit-call score of the fitted dose curve at least 0.9, where 1 is the maximum; inconclusive means response in the unintended direction; inactive means score below 0.9.

target: Cellular tumor antigen p53 (Homo sapiens) (UniProt P04637); assay: TOX21_p53_BLA_p5_ratio: Tox21 HCT-116 p53 Agonism Beta-lactamase Assay, Ratio, Phase 5 (AID 2283599)
Sequence (P04637 whole entry, looked up, the tested form may be a part): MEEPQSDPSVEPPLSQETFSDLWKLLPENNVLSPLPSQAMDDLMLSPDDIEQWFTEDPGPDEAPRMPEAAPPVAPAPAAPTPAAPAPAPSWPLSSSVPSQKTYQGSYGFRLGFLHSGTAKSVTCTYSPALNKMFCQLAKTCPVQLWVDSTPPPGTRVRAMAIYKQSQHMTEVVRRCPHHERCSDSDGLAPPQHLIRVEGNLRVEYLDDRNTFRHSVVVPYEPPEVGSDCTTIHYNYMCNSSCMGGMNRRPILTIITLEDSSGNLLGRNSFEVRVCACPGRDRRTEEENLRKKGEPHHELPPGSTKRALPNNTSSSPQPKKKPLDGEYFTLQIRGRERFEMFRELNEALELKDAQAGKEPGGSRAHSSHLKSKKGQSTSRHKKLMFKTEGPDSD
Description: TOX21_p53_BLA_p5 is a cell-based, single-readout assay that uses HCT116, a human intestinal cell line, […] in a 1536-well plate.TOX21_p53_BLA_p5_ratio is an assay readout measuring reporter gene via receptor activity and designed using inducible reporter (beta lactamase induction) detected with GAL4 b-lactamase reporter gene. The signal is derived from the ratio of cleaved (ch2) to uncleaved (ch1) reporter gene substrate used as the measure of target activity.Data from the assay component TOX21_p53_BLA_p5_ratio was analyzed into 1 assay endpoint. This assay endpoint, TOX21_p53_BLA_p5_ratio, was analyzed in the positive analysis fitting direction relative to DMSO as the negative control and baseline of activity. Using a type of inducible reporter, gain-of-signal activity can be used to understand changes in the reporter gene as they relate to the gene TP53. Furthermore, this assay endpoint can be referred to as a primary readout, because this assay has produced multiple assay endpoints and this ratio serves a reporter gene function to understand target activity. To generalize the intended target to other relatable targets, this assay endpoint is annotated to the DNA binding intended target family, where the subfamily is tumor suppressor.
Thawing Method: Place 14 mL of pre-warmed thaw medium into a 15 mL of conical tub. Remove the vial of cells to be thawed from liquid nitrogen and thaw rapidly by placing at 37C in a water bath with gentle agitation for 1-2 minutes. Decontaminate the vial by wiping with 70% ethanol before opening in a biological safety cabinet. Transfer the vial contents drop-wise into 14 mL of thaw medium in a sterile 15-mL conical tub. Centrifuge cells at 900 rpm for 4 minutes and resuspend in thaw medium. Transfer contents to the T75 tissue culture flask containing Thaw Medium and place flask in a humidified 37C/5% CO2 incubator. Switch to growth medium at first passage.Propagation Method: Aspirate medium, rinse once in DPBS, add 0.25% Trypsin/EDTA and swirl to coat the cell evenly. Add an equal volume of Growth Medium to inactivate Trypsin after 2-3 minutes incubation at 37C. Centrifuge cells at 900 rpm for 4 minutes and resuspend in growth medium. Cell should be passage or fed at least twice a week.Assay Protocol: Harvest cells from culture in growth medium and resuspend in assay medium. 2.2 Dispense 4000 cells/5 uL/well into 1536-well black/clear bottom plates using a Multidrop dispenser. After the cells were incubated at 37C for 5 hours, 23 nL of compounds dissolved in DMSO were transferred to the assay plate by a PinTool resulting in a 217-fold dilution. Incubate the plates for 16 hours at 37C, 5% CO2. Add 1 uL of 6X LiveBLAzer FRET B/G (CCF4-AM) Substrate Mixture to each well using a BioRAPTR dispenser and incubate the plates at room temperature for 2 hours. Measure fluorescence intensity at 460 and 530 nm emission and 405 nm excitation by an Envision detector. Data is expressed as the ratio of 460nm/530nm emissions. Add 4 uL of Cell-titer Glo to each well using BioRAPTR and incubate the plates at room temperature for 2 hours. Measure fluorescence intensity by a VewLux plate reader.

| Compound | outcome | AC50 |
| --- | --- | --- |
| C[C@H]1CCC[C@H](O)CCCCCc2cc(O)cc(O)c2C(=O)O1 | inactive |  |
| CCN(CC)CCOC(=O)C(O)(c1ccccc1)c1ccccc1 | inactive |  |
| NC(=S)C(N)=S | inactive |  |
| CCC1(c2ccccc2)CCC(=O)NC1=O (stereo not given) | inactive |  |
| BrCBr | inactive |  |
| C#CC1(O)CCCCC1 | inactive |  |
| SCc1ccccc1 | inactive |  |
| CC(C)CC(C)N (stereo not given) | inactive |  |
| CC(=O)[O][Sn]([c]1ccccc1)([c]1ccccc1)[c]1ccccc1 |  | 18.4 µM (active) |
| CCCCc1c(C)nc(NCC)[nH]c1=O | inactive |  |
| CO[C@]12CC[C@@]3(C[C@@H]1[C@](C)(O)C(C)(C)C)[C@H]1Cc4ccc(O)c5c4[C@@]3(CCN1CC1CC1)[C@H]2O5 | inactive |  |
| N#C/C=C/C#N | inactive |  |
| O=C(NC(=O)c1c(F)cccc1F)Nc1ccc(Oc2ccc(C(F)(F)F)cc2Cl)cc1F | inactive |  |
| OCCSSCCO | inactive |  |
| O=Cc1ccc(Cl)cc1Cl | inactive |  |
| CCN(Cc1ccc(Cl)nc1)/C(=C/[N+](=O)[O-])NC | inactive |  |
| CN(C)c1ccc(N(C)C)cc1 | inactive |  |
| CC(C)(C)NCC(O)c1cc(Cl)c(N)c(C(F)(F)F)c1 (stereo not given) | inactive |  |
| CCC1(CC)C(=O)NC(=O)N(C)C1=O | inactive |  |
| Cc1ccccc1-n1c(CF)nc2ccc(N)cc2c1=O | inactive |  |

| Compound | outcome | AC50 |
| --- | --- | --- |
| C=CC(=O)OCCN(C)C | inactive |  |
| O=C(NC(=O)c1ccccc1Cl)Nc1ccc(OC(F)(F)F)cc1 | inactive |  |
| C[C@]12CC[C@H]3[C@@H](CC[C@@]45O[C@@H]4C(O)=C(C#N)C[C@]35C)[C@@H]1CC[C@@H]2O | inactive | 68.6 µM (active) |
| CCCCCCC(=O)CCCCCC/C=C/C[C@@H](O)[C@H](O)[C@@](N)(CO)C(=O)O | inactive |  |
| CC(=O)Nc1cc([As](=O)(O)O)ccc1O | inactive |  |
| CC(C)(C)C(=O)C(Cl)Cl | inactive |  |
| N#CCCC#N | inactive |  |
| N#Cc1cccc(C#N)c1 | inactive |  |
| CC(Cl)C(=O)O (stereo not given) | inactive |  |
| CN(C)[C@H](Cc1ccccc1)c1ccccc1 | inactive |  |
| OC(c1ccccc1)(c1ccccc1)C1CN2CCC1CC2 (stereo not given) | inactive |  |
| CCCC[N+]1(C)[C@@H]2CC(OC(=O)[C@H](CO)c3ccccc3)C[C@H]1[C@@H]1O[C@@H]12 (stereo not given in full) | inactive |  |
| S=C=NCCc1ccccc1 | inactive |  |
| Cc1ccc(Cl)c(O)c1 | inactive |  |
| II | inactive |  |
| CCCCCCC[CH2][Sn]([Cl])([Cl])[CH2]CCCCCCC | inactive |  |
| CCN(CC)C(=O)N[C@@H]1C=C2c3cccc4[nH]cc(c34)C[C@@H]2N(C)C1 | inactive |  |
| CSCCCN=C=S | inactive |  |
| CN1c2ccccc2C(NCCCCCCC(=O)O)c2ccc(Cl)cc2S1(=O)=O (stereo not given) | inactive |  |
